An excerpt weighted towards active compounds, which were near 6% of everything screened.
VDR inhibitor: blocks the human vitamin D receptor; P11473; VDR-SRC2-3 peptide fluorescence polarization, 2 h; Potency, µM, for inactives: max response, negative = inhibition, hits mostly inhibitors; 400,000 compounds, 0.93% hits; AID 504847
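The screen uses fluorescence polarization to detect compounds that interfere with recruitment of the SRC2-3 coactivator peptide to VDR; plates are read after 2 h at room temperature.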
Tau fibril FP: tau fibrillization inhibition (FP); K18 P301L tau heparin fibrillization, Alexa594 FP, 6 h; Potency, µM (doses to about 57.7 µM), without a hit: at the top dose activity, negative = inhibition, hits mostly inhibitors; P10636; 280,000 compounds, 0.39% hits; note: nearly all actives have a fitted effect of over 55% in size
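Human K18 P301L fragment (15 uM unlabeled plus 0.24 uM Alexa 594-labeled) in 100 mM sodium acetate pH 7 with compound, aggregation induced by 20 uM heparin for 6 hr at 37 C. ThT (30 uM) added for 1 hr, then Alexa 594 FP read.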
Sfp inh: Sfp phosphopantetheinyl transferase inhibition; Q9F4F7; Biochemical Sfp PPTase activity, qHTS; Potency, µM, for the others: largest response in the series, negative = inhibition, usual class: inhibitors; 310,000 compounds, 3.5% hits;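 note: the enzyme is Sfp with the accession as filed and its product quenches rhodamine fluorescence; 0% = enzyme reaction without inhibitor and -100% = no enzyme wells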
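Sfp 15 nM + cpd, 15 min RT; start w/ rhodamine-CoA 5 uM, BHQ-2-YbbR 12.5 uM (final); 50 mM Hepes pH 7.6, 10 mM MgCl2, 0.01% NP-40, 0.01% BSA; read 525/598 nm at 0 and 30 min.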
PLK1 PBD inh: blocks phosphopeptide binding to human PLK1 polo-box domain | Plk1 PBD binding of FITC phosphopeptide, fluorescence polarization | Potency, µM, for the others: max response, negative = inhibition, usual class: inhibitors | 360,000 compounds, 2.8% hits | AID 720504; note: series mostly up to about 57 µM; nearly all actives have a fitted effect of over 65% in size
Target sequence (P53350 whole entry, looked up, the tested form may be a part): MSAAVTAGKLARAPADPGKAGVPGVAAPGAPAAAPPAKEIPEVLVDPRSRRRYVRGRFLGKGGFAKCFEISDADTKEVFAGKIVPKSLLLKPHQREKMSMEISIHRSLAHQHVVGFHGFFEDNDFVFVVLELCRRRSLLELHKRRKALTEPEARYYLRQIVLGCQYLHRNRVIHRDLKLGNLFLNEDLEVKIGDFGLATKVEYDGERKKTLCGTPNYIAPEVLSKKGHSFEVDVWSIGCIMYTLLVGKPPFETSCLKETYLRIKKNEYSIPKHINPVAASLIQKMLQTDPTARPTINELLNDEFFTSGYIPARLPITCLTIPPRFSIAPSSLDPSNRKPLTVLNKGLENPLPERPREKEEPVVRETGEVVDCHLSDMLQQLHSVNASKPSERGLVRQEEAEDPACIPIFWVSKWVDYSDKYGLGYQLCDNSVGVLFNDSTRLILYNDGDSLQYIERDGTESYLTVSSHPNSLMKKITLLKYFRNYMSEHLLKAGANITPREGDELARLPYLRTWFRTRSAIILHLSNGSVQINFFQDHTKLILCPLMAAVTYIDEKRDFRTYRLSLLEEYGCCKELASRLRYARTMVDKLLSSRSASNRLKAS
Tau ThT inhib: blocks human tau fibril formation measured by thioflavin T; Potency, µM (highest dose often 57.4 µM), without a hit: at the top dose activity, negative = inhibition, hits mostly inhibitors; 270,000 compounds, 2.1% hits; AID 1460; recombinant tau K18 P301L, heparin-induced fibrillization, ThT fluorescence; P10636; note: nearly all actives have a fitted effect of over 55% in size
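Recombinant human tau K18 fragment […] carrying P301L, 15 uM unlabeled plus 0.24 uM Alexa 594-labeled, was fibrillized with 20 uM heparin in 100 mM sodium acetate pH 7 for 6 hr at 37 C; 30 uM ThT fluorescence read after 1 hr.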
Tau fluor counter: counter-screen for tau fibril formation inhibitors; tau K18 P301L (four-repeat tau fragment) Alexa594 fluorescence, heparin fibrillization; 280,000 compounds, 0.93% hits; AID 1463; Potency, µM (doses to about 57.7 µM), for inactives: at the highest dose activity change, negative = decrease; note: nearly all actives have a fitted effect of over 55% in size
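Human K18 P301L tau (15 uM unlabeled plus 0.24 uM Alexa 594-labeled, final) in 100 mM sodium acetate pH 7 was mixed with compound and 20 uM heparin and incubated 6 hr at 37 C.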
The depositor's hits bear a star; ? = inconclusive; / = no result shown; [ ] = another dose, or the depositor's remark. Calls come from the whole dose curve; as a rule, active = well fitted curve in the direction sought with a large enough effect; inconclusive = small, poorly fitted or top-dose-only effect, or another doubt; inactive = no such curve, though single readings can be large; an effect the other way counts as inactive or inconclusive. Unless noted, % is set by controls: 0 for no effect and ±100 for the full control effect; potency is the fitted concentration of half-maximal effect.

SMILES | VDR inhibitor | Tau fibril FP | Sfp inh | PLK1 PBD inh | Tau ThT inhib | Tau fluor counter
O=C(Nc1ccc(F)c(Cl)c1)c1cc(C2CCCN(C(=O)c3cccs3)C2)on1 (stereo not given) | / | / | / | 1.0% | / | /
Nc1nonc1C(=O)N/N=C/c1ccc(-c2ccc(Cl)c(C(=O)O)c2)o1 | -1.7% | 5.4% | 8.91µM* | -11.9% | ? | 7.1%
CC(NC(=O)c1nn(C)c2c1CSc1ccccc1-2)c1ccccc1 (stereo not given) | 11.8% | -6.5% | / | / | -14.2% | -12.8%
CCNC(=O)CSc1nnc(-c2cccc(S(=O)(=O)N(CC)CC)c2)n1CCc1ccccc1 | ? | -14.4% | 7.8% | 21.2µM* | -20.3% | -13.2%
CC1(C(=O)NS(=O)(=O)c2ccccc2Cl)CCN1C(=O)CCC1CCCC1 (stereo not given) | / | / | / | 0.8% | / | /
COc1cc(/C=C2/C(=O)ON=C2c2ccccc2)ccc1O | 50.1µM* | 12.6% | 50.1µM* | ? | -2.5% | -0.5%
COC(=O)c1sc(NC(=O)OCc2ccccc2)nc1CCNC(=O)OC(C)(C)C | / | / | / | 3.6% | / | /
CN(CC(=O)Nc1cccc(F)c1)C(=O)CSc1ccccc1F | -0.1% | / | 1.3% | 23.8µM* | / | /
CCOc1ccc2nc(N3C(=O)/C(=C/c4ccc(Cl)cc4)NC3=S)sc2c1 | -12.5% | -7.9% | 1.6% | ? | 4.47µM* | ?
COC1=C(Nc2ccccc2)C(=O)c2ccccc2C1=O | 44.7µM* | ? | -13.2% | -2.5% | 7.08µM* | ?
NNC(=O)c1cncn1-c1ccc(F)cc1 | -14.4% | -3.9% | 9.2% | -29.1% | -1.2% | 3.5%
CCOc1cc(CNc2ccc3[nH]c(=O)[nH]c3c2)ccc1OCC(=O)NC(C)(C)C | 2.5% | ? | ? | -7.8% | 12.6µM* | ?
Cc1ccc(CNC(=O)CCN2C(=O)C(C)Oc3ccc(C)cc32)cc1 (stereo not given) | -7.4% | 5.1% | / | / | -13.9% | -18.2%
CC(=O)OC1CC[C@]2(C)C(CC(OC(C)=O)[C@@]3(C)C4=CC(=O)OC(c5ccoc5)[C@]4(C)CCC23)C1(C)C (stereo not given in full) | 25.1µM* | -1.5% | 0.3% | / | ? | -1.0%
CCn1nc(-c2ccccc2)c(-c2ccccc2)c(C(=O)Nc2nc(C)c(C(=O)N(C)C)s2)c1=O | -1.6% | 4.4% | / | / | 1.2% | 4.2%
Cc1c(Cl)cccc1NC(=O)N1CCN(C(=O)c2ccco2)CC1 | -25.3% | / | 15.6% | 16.8µM* | / | /
O=C(O)/C=C\C(=O)Nc1ccc(N2CCN(c3ccc(Cl)c(Cl)c3)CC2)cc1 | ? | ? | -20.6% | ? | 2.24µM* | ?
Cn1c(=O)n(Cc2ccccc2Cl)c(=O)c2c1[nH]c(=S)n2C | -23.0% | / | 50.1µM* | 16.8µM* | / | /
Nc1nc(SCC(=O)NCCCN2CCOCC2)nc2sc3c(c12)CCC3 | -5.7% | 1.3% | 28.2µM* | ? | -5.4% | -9.9%
Cc1ccc(C(C)C)c(OCc2ccc(-c3nnco3)cc2)c1 | 19.7% | 2.6% | 50.1µM* | -8.3% | ? | -12.6%
CCCCC1=CC2=C(c3ccco3)C(=O)C(C)(OC(=O)c3ccc(OC)cc3)C(=O)C2=CO1 (stereo not given) | 2.2% | 3.2% | 16.0% | / | -5.6% | -5.7%
CN(C)c1ccc(N=Nc2cccc(F)c2)cc1 | -8.9% | / | -10.0% | -10.5% | / | /
O=C(CN1CCN(c2ncccn2)CC1)N1CCCC1 | -11.2% | -4.1% | ? | 2.5% | -6.4% | -2.8%
CCN(c1ccccc1)c1nc(=O)c2cccnc2s1 | 2.5% | 0.6% | -4.4% | -8.7% | -5.8% | -3.0%
Cc1ccc2[nH]c(=O)c(C(c3nnnn3Cc3ccccc3)N3CCc4ccccc43)cc2c1 (stereo not given) | 34.0% | ? | 20µM* | -4.0% | 20µM* | ?
Cc1ccc(C(C)C)c(OCC(=O)Nc2cc(-c3nc4ccccc4[nH]3)ccc2C)c1 | 9.6% | -16.8% | / | / | -8.3% | ?
OC(c1ccccc1)(c1nc(-c2cc(F)cc(F)c2)cs1)C(F)(F)F (stereo not given) | / | / | / | -5.9% | / | /
COc1ccc(OC)c(NC(=O)CSc2cn(CC(=O)N3CCOCC3)c3ccccc23)c1 | 6.5% | 1.4% | / | / | -5.6% | -10.1%
Cc1ccc2oc(=O)c(/C=C(\O)c3ccco3)nc2c1 | 4.4% | -9.0% | ? | 2.5% | -24.1% | -14.0%

From PubChem BioAssay
